Assay results as given in ChEMBL document CHEMBL3988442, “University of Dundee, Small-Polar-MMV Screening Library” (2021).
For some assays here: Measured potencies and affinities stand elsewhere.

Key:
Set-up in all cases: scale not given: direction of the effect not stated beside the values
[1] = molecular target: Protein translocase subunit SecA (Escherichia coli (strain K12)) (UniProt P10408); assay: Assay to Identify E. coli SecA ATPase Inhibitors; assay type: functional; settings: 30 µM
[2] = molecular target: T1, Ubiquitin-activating enzyme e1, putative (Leishmania donovani (strain BPK282A1)) (UniProt E9BSI1); assay: Leishmania donovani Ubiquitin Activating Enzyme (LdE1); assay type: functional; settings: 30 µM
T1 sequence (whole entry): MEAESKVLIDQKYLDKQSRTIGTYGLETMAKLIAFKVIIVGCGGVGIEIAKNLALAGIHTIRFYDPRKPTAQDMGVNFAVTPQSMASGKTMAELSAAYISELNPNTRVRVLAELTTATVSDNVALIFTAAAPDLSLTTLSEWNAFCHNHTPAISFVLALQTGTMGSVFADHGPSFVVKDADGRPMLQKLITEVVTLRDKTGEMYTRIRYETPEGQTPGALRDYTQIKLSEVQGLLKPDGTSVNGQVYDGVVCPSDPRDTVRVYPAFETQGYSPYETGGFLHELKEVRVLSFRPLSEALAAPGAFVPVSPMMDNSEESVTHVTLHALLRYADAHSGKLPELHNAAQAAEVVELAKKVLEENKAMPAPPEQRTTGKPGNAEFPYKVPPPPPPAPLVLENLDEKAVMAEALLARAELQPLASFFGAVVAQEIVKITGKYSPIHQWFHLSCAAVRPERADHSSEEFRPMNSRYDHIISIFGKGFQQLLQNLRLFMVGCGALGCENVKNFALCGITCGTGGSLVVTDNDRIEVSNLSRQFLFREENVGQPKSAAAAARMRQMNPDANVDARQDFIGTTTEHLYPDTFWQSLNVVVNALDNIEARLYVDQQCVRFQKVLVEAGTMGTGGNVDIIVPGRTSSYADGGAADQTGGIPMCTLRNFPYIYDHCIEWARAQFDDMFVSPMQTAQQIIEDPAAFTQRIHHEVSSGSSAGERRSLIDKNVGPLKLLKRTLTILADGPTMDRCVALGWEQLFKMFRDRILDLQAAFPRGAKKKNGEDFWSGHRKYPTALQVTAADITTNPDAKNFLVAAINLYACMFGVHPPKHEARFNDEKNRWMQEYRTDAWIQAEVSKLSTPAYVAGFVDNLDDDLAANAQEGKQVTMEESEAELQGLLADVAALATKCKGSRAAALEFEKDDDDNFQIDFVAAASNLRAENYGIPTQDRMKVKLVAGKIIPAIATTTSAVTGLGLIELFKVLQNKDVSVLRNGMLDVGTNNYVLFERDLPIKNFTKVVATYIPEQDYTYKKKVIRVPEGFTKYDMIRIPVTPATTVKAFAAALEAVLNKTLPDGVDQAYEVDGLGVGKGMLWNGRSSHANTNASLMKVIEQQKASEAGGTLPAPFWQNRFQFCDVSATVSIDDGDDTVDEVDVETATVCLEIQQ

[3] = molecular target: AMP-activated protein kinase, AMPK (Homo sapiens) (UniProt P54646+O43741+P54619+Q9UGJ0+Q9Y478+Q13131+Q9UGI9); assay: AMP-dependent Kinase enzyme assay. An in vitro enzyme assay that detects ADP turnover that is directly proportional to AMPK activity. This uses naive AMPK that is activated during the assay with MK-8722; assay type: functional; settings: 30 µM
[4] = molecular target: Sialic acid-binding Ig-like lectin 9 (Homo sapiens) (UniProt Q9Y336); assay: Hs-Siglec9 ALPHAscreen SOP 20170721; settings: 10 µM
[5] = test system: Trypanosoma cruzi; assay: Trypanosoma cruzi phosphomannomutase and mannose-1-phosphate guanylyltransferase assay; assay type: functional; settings: 10 µM
[6] = molecular target: T2, Arginase-2, mitochondrial (Homo sapiens) (UniProt P78540); assay: in vitro enzyme assay to detect the production of urea directly proportional to the activity of Arginase II; assay type: functional; settings: 33.3 µM; note: in the data most compounds retested in dose-response had high values
T2 sequence (whole entry): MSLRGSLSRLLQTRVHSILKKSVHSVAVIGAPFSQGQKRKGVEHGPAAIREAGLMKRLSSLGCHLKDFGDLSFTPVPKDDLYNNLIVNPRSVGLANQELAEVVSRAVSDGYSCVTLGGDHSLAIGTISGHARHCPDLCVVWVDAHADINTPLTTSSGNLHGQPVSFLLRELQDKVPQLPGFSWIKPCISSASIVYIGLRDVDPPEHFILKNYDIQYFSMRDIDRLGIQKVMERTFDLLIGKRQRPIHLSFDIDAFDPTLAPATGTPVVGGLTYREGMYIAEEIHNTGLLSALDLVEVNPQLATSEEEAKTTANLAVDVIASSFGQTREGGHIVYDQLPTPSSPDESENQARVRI

[7] = molecular target: T3, Proteasome subunit beta (Trypanosoma cruzi) (UniProt O96673); assay: Trypanosoma cruzi proteasome chymotrypsin-like activity (TcProtChymo) assay.; note: in the data most compounds retested in dose-response had high values; assay type: functional; settings: 9.37 µM
T3 sequence (whole entry): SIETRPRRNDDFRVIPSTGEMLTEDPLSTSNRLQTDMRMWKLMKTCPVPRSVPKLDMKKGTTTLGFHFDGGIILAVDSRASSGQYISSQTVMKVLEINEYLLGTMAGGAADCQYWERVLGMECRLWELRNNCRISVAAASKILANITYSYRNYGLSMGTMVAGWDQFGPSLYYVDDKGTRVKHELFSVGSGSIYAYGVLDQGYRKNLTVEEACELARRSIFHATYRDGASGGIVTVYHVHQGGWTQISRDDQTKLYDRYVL

[8] = species on record: Homo sapiens; assay: To identify inhibition of the IFN signalling (Jak-Stat) pathway via expression of an eGFP reporter gene under the control of an IFN-stimulated response element (ISRE) containing MxA promoter.; assay type: functional; settings: 30 µM
[9] = molecular target: T4, Tyrosyl-tRNA synthetase, putative (Trypanosoma cruzi (strain CL Brener)) (UniProt Q4DSP6); assay: Trypanosoma cruzi tyrosyl tRNA synthetase (TcYRS) _High Tyrosine SOP; assay type: functional; settings: 30 µM; note: in the data most compounds retested in dose-response had high values
T4 sequence (whole entry): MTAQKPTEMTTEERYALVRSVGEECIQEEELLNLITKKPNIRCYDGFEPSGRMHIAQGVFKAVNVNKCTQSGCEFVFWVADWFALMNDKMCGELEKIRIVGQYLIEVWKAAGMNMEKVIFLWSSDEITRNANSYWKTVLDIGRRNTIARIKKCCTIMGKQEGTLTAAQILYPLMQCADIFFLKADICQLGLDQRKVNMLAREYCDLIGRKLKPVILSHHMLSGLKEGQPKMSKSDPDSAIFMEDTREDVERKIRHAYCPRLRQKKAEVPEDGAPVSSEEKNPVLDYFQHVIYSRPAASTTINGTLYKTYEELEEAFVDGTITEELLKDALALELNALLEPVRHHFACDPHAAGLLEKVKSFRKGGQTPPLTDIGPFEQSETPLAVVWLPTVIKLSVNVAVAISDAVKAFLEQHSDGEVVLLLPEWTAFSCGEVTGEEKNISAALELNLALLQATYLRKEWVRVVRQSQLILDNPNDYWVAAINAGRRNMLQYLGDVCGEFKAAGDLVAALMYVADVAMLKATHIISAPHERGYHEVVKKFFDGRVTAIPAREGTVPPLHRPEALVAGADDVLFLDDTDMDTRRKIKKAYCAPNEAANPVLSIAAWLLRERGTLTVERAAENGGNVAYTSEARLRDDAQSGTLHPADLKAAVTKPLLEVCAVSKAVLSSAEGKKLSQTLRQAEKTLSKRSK

[10] = molecular target: T4, Tyrosyl-tRNA synthetase, putative (Trypanosoma cruzi (strain CL Brener)); assay: Trypanosoma cruzi tyrosyl tRNA synthetase (TcYRS) SOP; assay type: functional; settings: 30 µM
[11] = molecular target: Chromo domain-containing protein 1 (Saccharomyces cerevisiae (strain ATCC 204508 / S288c) (Baker's yeast)) (UniProt P32657); assay: ScCHD-1 Enzyme Inhibition Assay; assay type: functional; settings: 30 µM; note: in the data most compounds retested in dose-response had high values
Sequence of Chromo domain-containing protein 1 (Saccharomyces cerevisiae (strain ATCC 204508 / S288c) (Baker's yeast)) (P32657 whole entry, the tested form may be a part): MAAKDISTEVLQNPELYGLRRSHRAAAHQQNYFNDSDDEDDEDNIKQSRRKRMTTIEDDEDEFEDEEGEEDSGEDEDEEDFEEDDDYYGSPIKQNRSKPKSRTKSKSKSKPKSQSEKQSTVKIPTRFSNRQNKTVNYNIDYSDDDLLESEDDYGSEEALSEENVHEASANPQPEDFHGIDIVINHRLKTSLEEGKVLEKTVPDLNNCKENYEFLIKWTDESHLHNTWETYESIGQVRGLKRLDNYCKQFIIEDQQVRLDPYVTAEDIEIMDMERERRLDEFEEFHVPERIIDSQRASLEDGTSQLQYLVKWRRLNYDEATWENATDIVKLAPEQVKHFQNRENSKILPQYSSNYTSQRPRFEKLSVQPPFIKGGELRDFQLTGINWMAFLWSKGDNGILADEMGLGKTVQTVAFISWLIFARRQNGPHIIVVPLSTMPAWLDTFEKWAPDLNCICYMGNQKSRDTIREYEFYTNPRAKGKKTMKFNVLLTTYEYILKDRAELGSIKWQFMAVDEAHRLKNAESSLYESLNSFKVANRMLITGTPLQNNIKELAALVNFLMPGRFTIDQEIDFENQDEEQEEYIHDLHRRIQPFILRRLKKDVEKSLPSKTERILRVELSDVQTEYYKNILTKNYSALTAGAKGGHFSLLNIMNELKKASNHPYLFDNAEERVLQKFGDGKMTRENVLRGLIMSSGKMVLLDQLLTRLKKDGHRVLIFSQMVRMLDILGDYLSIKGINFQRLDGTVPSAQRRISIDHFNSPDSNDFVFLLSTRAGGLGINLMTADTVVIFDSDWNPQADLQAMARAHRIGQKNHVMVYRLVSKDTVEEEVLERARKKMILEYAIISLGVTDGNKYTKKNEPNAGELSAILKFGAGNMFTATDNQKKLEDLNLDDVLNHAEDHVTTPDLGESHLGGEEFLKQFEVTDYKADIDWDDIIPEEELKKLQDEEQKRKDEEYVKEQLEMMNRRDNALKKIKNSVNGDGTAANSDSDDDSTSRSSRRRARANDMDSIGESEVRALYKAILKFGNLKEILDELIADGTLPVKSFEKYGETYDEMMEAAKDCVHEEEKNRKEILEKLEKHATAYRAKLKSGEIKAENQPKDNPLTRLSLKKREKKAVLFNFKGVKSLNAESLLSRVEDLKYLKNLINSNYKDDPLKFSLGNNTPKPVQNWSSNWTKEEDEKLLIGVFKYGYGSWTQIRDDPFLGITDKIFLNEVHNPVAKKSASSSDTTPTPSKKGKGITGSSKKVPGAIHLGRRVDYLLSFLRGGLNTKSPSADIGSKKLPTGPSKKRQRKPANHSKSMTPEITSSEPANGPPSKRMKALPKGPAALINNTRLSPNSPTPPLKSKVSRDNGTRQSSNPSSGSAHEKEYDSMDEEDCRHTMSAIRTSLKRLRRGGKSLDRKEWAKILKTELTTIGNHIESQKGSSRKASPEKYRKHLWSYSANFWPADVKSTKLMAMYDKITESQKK

Sequence of Sialic acid-binding Ig-like lectin 9 (Homo sapiens) (Q9Y336 whole entry): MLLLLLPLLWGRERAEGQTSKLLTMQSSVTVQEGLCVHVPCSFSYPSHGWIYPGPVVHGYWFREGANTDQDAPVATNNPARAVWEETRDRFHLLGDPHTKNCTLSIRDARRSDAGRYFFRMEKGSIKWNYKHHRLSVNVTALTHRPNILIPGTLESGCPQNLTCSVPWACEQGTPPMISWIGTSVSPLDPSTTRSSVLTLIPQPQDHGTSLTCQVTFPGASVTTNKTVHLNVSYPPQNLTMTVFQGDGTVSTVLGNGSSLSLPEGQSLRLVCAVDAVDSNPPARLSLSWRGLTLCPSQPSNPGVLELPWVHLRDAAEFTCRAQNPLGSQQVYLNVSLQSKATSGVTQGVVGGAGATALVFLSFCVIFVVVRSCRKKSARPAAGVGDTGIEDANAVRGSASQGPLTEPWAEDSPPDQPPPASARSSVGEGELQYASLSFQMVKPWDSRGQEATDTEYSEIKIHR
Sequence of Protein translocase subunit SecA (Escherichia coli (strain K12)) (P10408 whole entry): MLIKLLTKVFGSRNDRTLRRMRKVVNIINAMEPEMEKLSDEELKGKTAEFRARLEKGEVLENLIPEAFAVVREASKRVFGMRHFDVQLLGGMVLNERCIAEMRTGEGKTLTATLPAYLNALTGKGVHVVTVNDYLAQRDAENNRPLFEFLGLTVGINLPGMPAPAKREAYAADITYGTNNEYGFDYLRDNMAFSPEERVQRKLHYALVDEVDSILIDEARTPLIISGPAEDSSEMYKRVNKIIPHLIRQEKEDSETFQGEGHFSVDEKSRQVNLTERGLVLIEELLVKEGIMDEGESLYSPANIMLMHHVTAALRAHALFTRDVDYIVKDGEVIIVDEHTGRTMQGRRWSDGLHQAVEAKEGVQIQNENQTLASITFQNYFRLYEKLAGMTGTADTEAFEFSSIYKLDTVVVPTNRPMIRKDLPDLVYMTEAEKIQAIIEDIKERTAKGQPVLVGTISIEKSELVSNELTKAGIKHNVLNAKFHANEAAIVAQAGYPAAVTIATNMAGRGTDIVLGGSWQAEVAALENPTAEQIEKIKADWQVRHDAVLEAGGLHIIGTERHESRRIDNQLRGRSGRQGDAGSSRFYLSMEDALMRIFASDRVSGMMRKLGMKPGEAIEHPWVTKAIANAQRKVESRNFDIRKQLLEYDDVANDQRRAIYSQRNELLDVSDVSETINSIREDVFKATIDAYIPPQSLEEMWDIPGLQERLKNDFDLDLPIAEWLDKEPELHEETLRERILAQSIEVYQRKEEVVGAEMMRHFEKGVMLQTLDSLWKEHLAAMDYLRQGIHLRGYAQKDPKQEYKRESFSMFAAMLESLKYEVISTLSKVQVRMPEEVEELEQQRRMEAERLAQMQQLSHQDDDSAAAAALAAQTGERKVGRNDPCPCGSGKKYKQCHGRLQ

| SMILES | Percent Effect [1] | Percent Effect [2] | Percent Effect [3] | Percent Effect [4] | Percent Effect [5] | Percent Effect [6] | Percent Effect [7] | Percent Effect [8] | Percent Effect [9] | Percent Effect [10] | Percent Effect [11] |
| --- | --- | --- | --- | --- | --- | --- | --- | --- | --- | --- | --- |
| COCCOCC(=O)Nc1ccc(C)cc1F | -1.36% | 2.63% | 5.59% | -0.498% | 3.21% | 0% | 9.11% | -16.7% | 2.13% | 2.6% | 2.83% |
| CC(C)(C)C(=O)N1CCCC1c1nc(O)cc(-c2ccccn2)n1 (stereo unspecified) | -5.78% | 25.7% | 5.44% | 16.5% | 3.36% | -1.62% | 11.9% | 7.83% | 5.38% | 24.7% | -13.5% |
| CN(Cc1csc(-c2cccs2)n1)C(=O)CCn1ccccc1=O | -4.95% | 8% | -1.99% | 4.47% | -1.07% | 5.21% | 22.7% | 10.8% | 3.83% | 11.1% | -4.75% |
| Cn1ccnc1CN(CCCO)C1CCCc2ccccc21 (stereo unspecified) | -5.87% | 5.26% | 3.03% | 9.71% | 0.876% | -2.37% | 3.55% | 18.1% | 3.19% | 7.79% | -0.447% |
| COCc1ccccc1C(=O)N1CCCC(n2nc(C)cc2C)C1 (stereo unspecified) | -3.82% | 5.06% | -3.09% | 3.7% | 4.06% | -6.08% | 4.67% | -9.14% | 4.43% | 3.8% | -4.28% |
| COc1cccc2cc(CNC(=O)N3CCCC(O)C3)oc12 (stereo unspecified) | -6.3% | -2.53% | -3.54% | 1.57% | 8.59% | -3.8% | 1.39% | 6.63% | 3.45% | 8.86% | -5.74% |
| Cc1ccc2c(ccn2CCC(=O)NC[C@@H]2CCCN3CCCC[C@H]23)c1 | -5.55% | 12% | -3.71% | 5.07% | 4.71% | -6.87% | 14.1% | -2.77% | 3.17% | 10.3% | -4.06% |
| COc1ccccc1OC1(C(=O)O)CCN(c2nccnc2C)CC1 | -2.61% | 5.48% | -1.61% | 9.27% | 1.19% | -5.19% | 9.16% | -8.06% | 5.21% | 23.5% | -6.84% |
| CCc1n[nH]c(C2CN(C(=O)Cn3ccccc3=O)CCO2)n1 (stereo unspecified) | 0.155% | 16.5% | -10.9% | -3.88% | 0.718% | 6.67% | 17.1% | 2.18% | 3.12% | 12.7% | -24.2% |
| O=C(c1cnccn1)N1C[C@@H]2CC[C@H](C1)N(C(=O)Cc1ccsc1)C2 | -5.86% | 2.6% | 5.34% | 4.9% | -4.82% | -16.6% | 9.32% | 8.73% | 5.38% | 3.7% | -0.624% |
| Cn1cccc1C(=O)N1CCc2ncnc(N3CCCC3)c2CC1 | -4.32% | 5.33% | 8.28% | 2.39% | 4.13% | -4.43% | -0.264% | 8.45% | 5.32% | 11.5% | -2.07% |
| CS(=O)(=O)N1CCOC2(CCCN(c3cnccn3)C2)C1 (stereo unspecified) | -3.81% | 0% | -1.28% | -4.89% | -2.83% | 1.74% | 6.09% | 1.81% | 1.07% | 1.24% | 0.866% |
| O=C(C1CCOCC1)N1CCO[C@H]2[C@@H](OCc3ccncc3)CC[C@@H]21 | -7.25% | 16.2% | -5.41% | 21.1% | 4.1% | 1.67% | 6.17% | 32.4% | 2.97% | 13.4% | -6.34% |
| CN(Cc1ccco1)Cc1ccccc1CNC(=O)c1cc[nH]n1 | -2.78% | 0% | -0.254% | 5.67% | -6.56% | 0.952% | 15.2% | 18.9% | 1.59% | 4.88% | -4.37% |
| CN(Cc1ccc(OC(F)F)cc1)C(=O)CS(=O)(=O)c1ccc(Cl)cc1 | -4.93% | -2.7% | -0.333% | 6.3% | 8.49% | -1.91% | 0.345% | 3.29% | -5.82% | 0% | -1.75% |
| COCC(NC(=O)c1cc[nH]n1)c1cccc(C(F)(F)F)c1 (stereo unspecified) | -5.2% | 16.4% | -2.13% | 16% | 3.92% | 0.455% | 6.03% | 15.4% | 4.3% | 7.5% | -5.07% |
